The values below come from PubChem BioAssay (NCATS).

The structures appear in SMILES notation. Results filed as inconclusive are left out. Unmarked numbers belong to inactive results. Activity calls are given as the source filed them. The call rests on the fitted dose curve; in most records, active means well fitted inhibition curve with a large enough effect; inconclusive means small, poorly fitted or top-dose-only effect; inactive means no such curve, though single readings can be large or run the other way.
Potency means the concentration at half of the fitted maximal effect.

The nature of the experiment: qHTS to identify inhibitors of the type 1 interferon - major histocompatibility complex class I in skeletal muscle: primary screen against the NCATS Mechanism Interrogation Plate v5.0 (MIPE) Libary (AID 1347411). Further: nearly all actives have a fitted effect of over 65% in size.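 On activity change, negative = inhibition: plate controls were vehicle for no effect and reference inhibitor for full effect.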 The conditions noted are these: iHSKM cells + IFN-b, HiBiT-tagged MHC-I luminescence, 24 h; series mostly up to 45.8 µM; activity change, negative = inhibition: at the top concentration. The method in brief: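 Immortalized human myoblasts (C25cl48) with HiBit knocked into endogenous HLA-B*08:01 were stimulated with 4 ng/ml IFN-beta and given compounds in 11-point 1:3 titration from 46 uM. After 24 h at 37 C, lytic HiBiT luminescence was read.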
Background: Quantitative high-throughput screening tests each substance at several concentrations.
`O=C1CCCC(=O)C1C(=O)c1ccc(C(F)(F)F)cc1[N+](=O)[O-]`: the “activity change, negative = inhibition” value is -27.8%. On the same count and under the same terms, the value for `CCOC(=O)c1c(CSc2ccccc2)n(C)c2cc(Br)c(O)c(CN(C)C)c12` was -11.2%; that for `NC(=O)c1ccc(N(C(N)=O)c2c(F)cccc2F)nc1-c1ccc(F)cc1F` was -21.4%.

For the compound `CCCC1OC2C[C@@H]3[C@H]4CCC5=CC(=O)C=C[C@]5(C)[C@H]4C(O)C[C@]3(C)[C@]2(C(=O)CO)O1` (stereo partly specified), the “activity change, negative = inhibition” value was -6.78%. For `CCc1cccc(CC)c1NC(=O)N1Cc2[nH]nc(NC(=O)c3ccc(N4CCN(C)CC4)cc3)c2C1`, the Potency was 10.4 µM (active). Still for that read-out and setting: the same measure for `COc1ccc2nc3cc(Cl)ccc3c(Nc3cc(CN4CCCC4)c(O)c(CN4CCCC4)c3)c2n1`: 18.6 µM (active). For `Cc1ccc2c(=O)c3cccc(CC(=O)O)c3oc2c1C`, the “activity change, negative = inhibition” value is 0.553%.

Regarding `CCC(c1ccc(O)cc1)C(CC)c1ccc(O)cc1` (stereo unspecified), the “activity change, negative = inhibition” value was -12.6%. The same measure, in the same setting: the value for `Cc1c(C(=O)Nc2ccc(N3C[C@@H](C)O[C@@H](C)C3)nc2)cccc1-c1ccc(OC(F)(F)F)cc1` was -7.77%. On the same count and under the same terms, the same measure for `CC1=C(C(=O)Nc2cc3cn[nH]c3cc2F)C(c2ccc(C(F)(F)F)cc2)CC(=O)N1` (stereo unspecified): -20.8%; for `O=C(O)c1ccc(O)c2ncc(N3CCOCC3)cc12`: 3.91%; for `Cc1cc2nc3c(=O)[nH]c(=O)nc-3n(CC(O)C(O)C(O)CO)c2cc1C` (stereo unspecified): -14.3%.

In the case of `NC[C@H]1O[C@H](O[C@@H]2[C@@H](O)[C@@H](O[C@H]3O[C@H](CO)[C@@H](O)[C@H](N)[C@@H]3O)[C@H](N)C[C@@H]2N)[C@H](O)[C@@H](O)[C@H]1O`, the “activity change, negative = inhibition” value is 1.08%.

Regarding `CN1CC(=O)NC1=NC(=O)Nc1cccc(Cl)c1`, the “activity change, negative = inhibition” value is -16%. Take `Nc1ncnc2c1ncn2[C@@H]1O[C@H](CO)[C@@H](O)[C@@H]1O`: the “activity change, negative = inhibition” value was -16.8%.

Regarding `CC1CNc2c(cccc2S(=O)(=O)N[C@@H](CCCN=C(N)N)C(=O)N2CC[C@@H](C)C[C@@H]2C(=O)O)C1` (stereo partly specified), the “activity change, negative = inhibition” value is -9.42%. Same read-out and setting: the value for `COc1cc2c(cc1OC)CC(=O)N(CCCN(C)C[C@H]1Cc3cc(OC)c(OC)cc31)CC2` was -4.96%.

For the compound `Cc1cc(-c2ncc(CC(=O)Nc3ccc(-c4cnccn4)cn3)cc2C)ccn1`, the “activity change, negative = inhibition” value is -18.6%. Same read-out and setting: the value for `Cc1cc2c(cc1C1(c3ccc(C(=O)O)cn3)CC1)C(C)(C)CCC2(C)C` was 0.232%.

On to `CNC(=O)c1cc(Oc2ccc(NC(=O)Nc3ccc(Cl)c(C(F)(F)F)c3)c(F)c2)ccn1`, for which the Potency was 23.4 µM (active). On the same count and under the same terms, the value for `CC1(COc2ccc3c(c2)ncn3-c2ccc3cccc(N4CCC(N)CC4)c3n2)COC1` was 5.23 µM (active). On to `CN1CCN2c3ncccc3Cc3ccccc3C2C1` (stereo unspecified), for which the “activity change, negative = inhibition” value was 3.27%. For the compound `CN1CCN(c2cccc(Nc3nc4c(-c5ccc(S(C)(=O)=O)cc5)cccn4n3)c2)CC1`, the Potency was 5.23 µM (active).

In the case of `COc1nc(C)cnc1NS(=O)(=O)c1cccnc1-c1ccc(-c2nnco2)cc1`, the “activity change, negative = inhibition” value was 0.366%. For `COc1cc2nccc(Oc3ccc(NC(=O)Nc4cc(C)on4)c(Cl)c3)c2cc1OC`, the Potency was 13.1 µM (active).

With `O=C(Nc1ccc(OC(F)(F)F)cc1)c1sccc1NCc1ccnc2ccccc12`, the “activity change, negative = inhibition” value was -14.3%. Regarding `CC(=O)NCCC(=O)N[C@@H](CCC(N)=O)C(=O)N[C@@H](CO)C(=O)N[C@@H](CCC(N)=O)C(=O)N[C@@H](CCC(N)=O)C(=O)N[C@H](C(=O)N[C@@H](Cc1ccccc1)C(=O)N[C@]1(C)CCCCCCC=CCCC[C@@](C)(C(=O)N[C@@H](CCC(N)=O)C(=O)N[C@@H](CC(N)=O)C(N)=O)NC(=O)[C@H](CC(C)C)NC(=O)[C@H](CC(C)C)NC(=O)[C@@H](CCCNC(=N)N)NC(=O)[C@H](Cc2c[nH]c3ccccc23)NC(=O)[C@H](CC(C)C)NC(=O)[C@H](CC(N)=O)NC1=O)[C@H](C)O`, the “activity change, negative = inhibition” value was -29.2%. For the compound `CN(C)N=Nc1nc[nH]c1C(N)=O`, the “activity change, negative = inhibition” value is -3.71%. Turning to `Cn1c(=O)c(-c2c(Cl)cccc2Cl)cc2cnc(Nc3cccc(C(=O)O)c3)nc21`, the “activity change, negative = inhibition” value is -16.4%. Consider `CCCCCCCCCCCCCCCC(=O)O[C@H]1[C@@H](O)[C@@H](O)[C@@H]([C@H](NC(=O)[C@@H]2C[C@@H](CCC)CN2C)[C@H](C)Cl)O[C@@H]1SC`, for which the “activity change, negative = inhibition” value is 5.8%. On to `O=C(NC[C@H](O)CO)c1ccncc1Nc1ccc(I)cc1F`, for which the “activity change, negative = inhibition” value is -23.9%.
